From PubChem
Shh pathway inh: Hedgehog pathway signaling inhibitors, primary screen, luminescence, Shh-LIGHT2 cells, Gli-luciferase | inhibition, % (test concentration not listed) | actives 2.1% (n = 22,000) | Shh-LIGHT2 Gli-luciferase reporter, 30 h;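 active = mean inhibition across valid replicates above about 65%, limit read from the data; inconclusive = mean under the limit, yet half or more replicates past it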;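 note: pathway switched on by Shh-conditioned medium diluted 1 in 25 in low serum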
PD-1 reverse act: activators reversing PD-1 mediated T-cell inhibition, primary screen, luminescence, primary human CD4 T cells, PD-L1 beads; CellTiter-Glo 96 h; activation, % (concentration not given with the values); 29,000 tested, under 10 active; call rule not given here
NOMO-1 viab: NOMO-1 AML cell viability reduction, primary screen, STK33 inhibitor project, CellTiter-Glo luminescence | inhibition, % (no concentration beside the values) | NOMO-1 AML viability, 72 h | actives 7.5% (n = 37,000); in the data active = inhibition above about 80%; inconclusive = no clear call, values can overlap the other calls
A number is an active result; 0 = inactive; ? = inconclusive; - = no result given; ! = not active in a repeat. Sampled rows, rich in hits. Any-hit rate of the full collection: about 7.7%.

SMILES | Shh pathway inh | PD-1 reverse act | NOMO-1 viab
Cc1ccc(S(=O)(=O)Nc2ccc3c(c2)CC(=O)N([C@@H](C)CO)C[C@H](C)[C@H](CN(C)Cc2ccc(C(F)(F)F)cc2)O3)cc1 | 0 | 0 | 112
C[C@H]1CN([C@@H](C)CO)C(=O)c2cc(NS(C)(=O)=O)ccc2O[C@H]1CN(C)Cc1ccc(C(=O)Nc2ccccc2N)cc1 | - | 0 | 0
COc1ccc(S(=O)(=O)Nc2c(C)nc3nc[nH]n3c2=O)cc1 | - | 0 | 0
COc1ccc(CC(=O)Nc2ccc(S(N)(=O)=O)cc2)cc1OC | - | - | 0
Cc1ccc(C(Nc2ccccn2)c2ccc3ccc(C)nc3c2O)cc1 (configuration not stated) | - | 0 | 132.0
Cc1csc(Nc2ccc(F)c(Cl)c2)[n+]1C(C)C | 0 | 0 | 0
C=C(CO)C(=O)O[C@H]1CC(=C)[C@@H]2CC(=O)[C@H](C)[C@@H]2[C@H]2OC(=O)C(=C)[C@@H]21 | 0 | 0 | 107
Cc1ccc2nc(NCCCO)[nH]c2c1 | - | - | 0
COC(=O)c1ccccc1NC(=O)CN(C)S(=O)(=O)c1c(C)cc(C)cc1C | - | 0 | 0
NCCNc1ccc([N+](=O)[O-])c(NCCO)c1 | - | 0 | 0
c1ccc(-c2ccc3ccccc3n2)nc1 | 0 | 0 | 104.2
CC(C)C[C@@H](NC(=O)OCC1c2ccccc2-c2ccccc21)C(=O)O | 0 | - | 0
COc1ccc(NC(=O)Nc2ccc3c(c2)CC(=O)N([C@@H](C)CO)C[C@H](C)[C@@H](CN(C)S(=O)(=O)c2ccc(F)cc2)O3)cc1 | - | 0 | 0
COc1cc2ccc(=O)oc2c(CC=C(C)C)c1OC | 0 | 0 | 0
CCc1ccc[n+](OC(=O)N(CC)CC)c1 | - | 0 | 101.6
C[C@@H]1CN([C@@H](C)CO)C(=O)c2cccc(NC(=O)CCCCCC(=O)Nc3ccccc3N)c2O[C@H]1CN(C)CC1CCCCC1 | - | 0 | 137.9
C[C@H]1CN([C@@H](C)CO)C(=O)c2cccc(NC(=O)Nc3ccccc3)c2O[C@@H]1CN(C)Cc1ccc(Oc2ccccc2)cc1 | 0 | - | 0
C[C@H](CO)N1C[C@H](C)[C@H](CN(C)Cc2ccc(Oc3ccccc3)cc2)Oc2c(NC(=O)Nc3cccc4ccccc34)cccc2C1=O | 0 | 0 | 122
O=C(Nc1sc2c(c1C(=O)NCc1ccco1)CCCC2)c1ccc(Br)cc1 | - | 0 | 0
C[C@@H]1CN([C@@H](C)CO)C(=O)c2cc(NC(=O)Nc3cccc4ccccc34)ccc2O[C@@H]1CN(C)Cc1ccc(C(F)(F)F)cc1 | - | 0 | 106
Cc1ccc(S(C)(=O)=O)cc1 | 0 | 0 | 0
COC(=O)c1cc(OC)c(OC)cc1NC(=O)COc1ccccc1F | - | 0 | 0
COc1ccc(CCNS(=O)(=O)c2cc([N+](=O)[O-])ccc2C)cc1OC | - | 0 | 0
C[C@H](CO)N1C[C@H](C)[C@H](CN(C)Cc2ccc(C(F)(F)F)cc2)Oc2ccc(NS(C)(=O)=O)cc2CC1=O | 0 | 0 | 0
COc1ccc(CCNc2ncnc3scc(-c4cccs4)c23)cc1OC | - | 0 | ?
SMILES | Shh pathway inh | PD-1 reverse act | NOMO-1 viab
CC(CC(N)=O)OC(=O)c1cc(Cl)cc(O)c1O (configuration not stated) | 0 | 0 | 88.0
CC(NS(=O)(=O)c1ccc(Cl)cc1)C(=O)Nc1cccc2ccccc12 (configuration not stated) | - | 0 | 0
O=c1oc(-c2ccccn2)nc2ccccc12 | 0 | 0 | 0
COC(=O)Cc1c(/C(Cl)=C/C(=O)O)oc2cc(C)cc(O)c2c1=O | 0 | 0 | 0
COC(=O)c1c(NC(=O)c2ccc(N(C)S(=O)(=O)c3ccccc3)cc2)sc2c1CCCC2 | - | 0 | 0
CS(=O)(=O)N(CC(=O)Nc1cccc(Br)c1)c1cc(Cl)c(Cl)cc1Cl | - | 0 | 0
C[C@@H]1CN([C@H](C)CO)C(=O)c2cccc(NC(=O)CCCCCC(=O)Nc3ccccc3N)c2O[C@@H]1CN(C)Cc1ccc(Oc2ccccc2)cc1 | - | 0 | 140
C[C@@H]1CN([C@H](C)CO)C(=O)c2cc(NC(=O)Nc3cccc4ccccc34)ccc2O[C@@H]1CN(C)Cc1ccc(C(F)(F)F)cc1 | 0 | 0 | ?
C[C@H](CO)N1C[C@H](C)[C@H](CN(C)C(=O)Nc2cccc3ccccc23)Oc2ccc(NC(=O)Nc3ccc(C(F)(F)F)cc3)cc2C1=O | 0 | 0 | 114
C[C@H](CO)N1C[C@H](C)[C@H](CN(C)C(=O)Nc2cccc3ccccc23)Oc2ccc(NC(=O)Cc3cn(C)c4ccccc34)cc2C1=O | 0 | 0 | 88
CCc1cccc(C)c1NC(=O)CN(C)S(=O)(=O)c1ccccc1 | - | - | 0
C[C@@H]1CN([C@H](C)CO)C(=O)Cc2cc(NS(=O)(=O)c3ccc(F)cc3)ccc2O[C@@H]1CN(C)Cc1ccc(-c2ccccc2)cc1 | 0 | 0 | ?
Cc1cc(C)cc(NC(=O)CSc2nc3ccccc3s2)c1 | - | - | 0
CSc1sc(Cl)c2c1/C(=N\O)CC(C)(C)C2 | ? | 0 | 109.5
COc1ccc(NC(=O)c2ccco2)cc1NC(=S)NC(=O)c1cc2ccccc2o1 | - | 0 | 0
C[C@@H]1CN([C@@H](C)CO)C(=O)c2cc(NC(=O)NC3CCCCC3)ccc2O[C@@H]1CN(C)Cc1ccc(Oc2ccccc2)cc1 | 0 | 0 | 120
Cc1cccc(C)c1N(CC(=O)NC1CCCCC1)S(C)(=O)=O | - | 0 | 0
CNCCC(Oc1ccc(C(F)(F)F)cc1)c1ccccc1 (configuration not stated) | 0 | 0 | 119!
C[C@@H]1CN([C@@H](C)CO)C(=O)c2cc(NC(=O)C3CCCCC3)ccc2O[C@@H]1CN(C)Cc1ccc(C(=O)Nc2ccccc2N)cc1 | - | 0 | 109
COc1cc2c(cc1OC)[C@@H]1C(=O)c3ccc4c(c3O[C@@H]1CO2)CCC(C)(C)O4 | 94 | - | 0
C[C@@H]1CN([C@H](C)CO)C(=O)c2cc(NS(=O)(=O)c3cccs3)ccc2O[C@@H]1CN(C)Cc1ccc(Oc2ccccc2)cc1 | 0 | - | 106
CC(Oc1ccc(Br)cc1)C(=O)NCc1ccco1 (configuration not stated) | - | 0 | 0
Cc1ccc(S(=O)(=O)Nc2ccc3c(c2)CC(=O)N([C@H](C)CO)C[C@@H](C)[C@@H](CN(C)Cc2ccc(-c4ccccc4)cc2)O3)cc1 | 0 | 0 | 0
COc1ccc(CN(C)C[C@@H]2Oc3c(NC(=O)Nc4ccc(F)cc4)cccc3C(=O)N([C@@H](C)CO)C[C@H]2C)cc1 | 0 | 0 | 110
C[C@@H]1O[C@@H](O[C@@H]2[C@@H](O)[C@H](Oc3c(-c4ccc(O)cc4)oc4cc(O)cc(O)c4c3=O)O[C@H](CO)[C@H]2O)[C@H](O)[C@H](O)[C@H]1O | 0 | 0 | 0
SMILES | Shh pathway inh | PD-1 reverse act | NOMO-1 viab
N#CCc1ccc(NC(=O)CN2C(=O)c3ccccc3S2(=O)=O)cc1 | - | - | 0
COC(=O)COc1ccc(NC(=O)c2ccc([N+](=O)[O-])c(C)c2)cc1 | - | - | 117.6
CCOc1ccc(C(Nc2cccc(C)n2)c2ccc3ccc(C)nc3c2O)cc1 (configuration not stated) | - | 0 | 106
O=C(CSc1nnnn1-c1ccccc1)Nc1ccc(Oc2ccccc2)cc1 | - | 0 | 0
C[C@@H]1CCCCO[C@@H](CN(C)Cc2ccc(Cl)c(Cl)c2)[C@@H](C)CN([C@H](C)CO)C(=O)c2cc(NS(=O)(=O)c3ccc(Cl)cc3)ccc2O1 | 0 | 0 | 0
CCN(CC)C(=O)C(c1ccccc1)c1ccccc1 | 0 | 0 | 0
C[C@H](CO)N1C[C@H](C)[C@@H](CN(C)Cc2ccc(Oc3ccccc3)cc2)Oc2ccc(NC(=O)Nc3cccc4ccccc34)cc2C1=O | 0 | 0 | 104
Cc1ccc2cccc(OCc3nnc(SCC(N)=O)n3C)c2n1 | - | 0 | 0
C[C@H](CO)N1C[C@H](C)[C@@H](CN(C)CC2CCCCC2)Oc2ccc(NC(=O)Nc3cccc4ccccc34)cc2C1=O | 0 | 0 | 0
O=C(NC1CCCC1)c1c(NC(=O)c2cc(-c3cccnc3)nc3ccccc23)sc2c1CCCC2 | - | - | 0
C[C@H](CO)N1C[C@H](C)[C@H](CN(C)Cc2ccc(C(=O)Nc3ccccc3N)cc2)Oc2ccc(N(C)C)cc2C1=O | - | 0 | 110.6
C[C@@H]1CN([C@H](C)CO)C(=O)Cc2cc(NC(=O)Nc3ccccc3)ccc2O[C@H]1CN(C)CC1CC1 | 0 | 0 | 0
C[C@@H]1CN([C@H](C)CO)C(=O)c2cc(NC(=O)Nc3ccc(C(F)(F)F)cc3)ccc2O[C@H]1CN(C)C(=O)Nc1cccc2ccccc12 | 0 | - | 117
O=C(CSc1nnc2sc3ccccc3n12)Nc1c(Cl)cccc1Cl | - | 0 | 0
COc1cc2c(cc1OC)CN(C(=O)CSc1ncnc3sc4c(c13)CCC(C)C4)CC2 (configuration not stated) | - | 0 | 0
Cc1c(NC(=O)COc2cc(Cl)c(Cl)cc2Cl)cccc1-c1nc2ccccc2o1 | - | 0 | 0
COc1ccc(NC(=O)N(C)C[C@H]2Oc3ccc(NS(=O)(=O)c4ccc(Cl)cc4)cc3CC(=O)N([C@@H](C)CO)C[C@H]2C)cc1 | 67 | 0 | 0
Cn1nnnc1SCC(=O)Nc1cc(Cl)cc(Cl)c1 | - | 0 | 0
